Assay results as given in PubChem BioAssay (NCATS).
Records with an inconclusive call do not appear. The source made the active and inactive calls. The call rests on the fitted dose curve; in most records, active means well fitted curve in the direction sought with a large enough effect; inconclusive means small, poorly fitted or top-dose-only effect, or another doubt; inactive means no such curve, though single readings can be large; an effect the other way counts as inactive or inconclusive.

Assays:
[1] = system: W2; assay: qHTS profiling for inhibitors of Plasmodium falciparum proliferation (AID 504749); further: nearly all actives have a fitted effect of over 60% in size; settings: P. falciparum in erythrocytes, SYBR Green DNA, 72 h; series mostly up to 28.7 µM
Method in brief: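 SYBR Green fluorescence (ex 485 nm, em 535 nm) reports parasite DNA after 72 h compound exposure of infected red cells at 0.3% parasitemia, 2.5% hematocrit; signal normalized to 0.29 uM artemisinin and vehicle wells.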

[2] = system: CRL-7250; assay: Cytotoxic Profiling of Annotated Libraries Using Quantitative High-Throughput Screening (AID 1296008); settings: Five cell lines viability, CellTiter-Glo ATP luminescence, 48-72 h; max response: active compounds read low; further: nearly all actives have a fitted effect of over 60% in size; on max response: on the % scale 0 is the no-effect control and ±100 the full control effect
Method in brief: (§1)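 Cells exposed to compounds for 48 or 72 hr at 37 degrees Celsius. Viability read as ATP-coupled luminescence with CellTiter-Glo after 10 min at room temperature.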

[3] = system: HaCat; assay: as above; settings: Five cell lines viability, CellTiter-Glo ATP luminescence, 48-72 h; max response: active compounds read low
Method in brief: as §1

[4] = system: KB-3-1; assay: as above; settings: Five cell lines viability, CellTiter-Glo ATP luminescence, 48-72 h; max response: active compounds read low
Method in brief: as §1

[5] = system: NIH3T3; assay: as above; settings: Five cell lines viability, CellTiter-Glo ATP luminescence, 48-72 h; max response: active compounds read low
Method in brief: as §1

[6] = system: HACAT; assay: qHTS assay to identify novel small-molecules to repurpose for Merkel cell carcinoma treatment (AID 1296009); settings: MCC and control cell lines, CellTiter-Glo viability, 72 h; at 44.8 µM (top of the series) unless noted; further: nearly all actives have a fitted effect of over 60% in size
Method in brief: (§2)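 CellTiter-Glo luminescence after 72 hr compound exposure at 37 degree celsius gave cell viability. Libraries NPC and MIPE were run as 8- and 11-point dose responses; RLUs normalized to DMSO (negative) and no-cell (cytotoxicity) controls.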

[7] = system: MCC-13; assay: as above; settings: MCC and control cell lines, CellTiter-Glo viability, 72 h; series mostly up to 46 µM
Method in brief: as §2

[8] = system: MCC-26; assay: as above; settings: MCC and control cell lines, CellTiter-Glo viability, 72 h; series mostly up to 46 µM
Method in brief: as §2

[9] = system: MKL-1; assay: as above; settings: MCC and control cell lines, CellTiter-Glo viability, 72 h; series mostly up to 46 µM
Method in brief: as §2

[10] = system: NIH3T3; assay: as above; settings: MCC and control cell lines, CellTiter-Glo viability, 72 h; at 44.8 µM (top of the series)
Method in brief: as §2

[11] = system: UISO; assay: as above; settings: MCC and control cell lines, CellTiter-Glo viability, 72 h; series mostly up to 46 µM
Method in brief: as §2

[12] = system: WaGa; assay: as above; settings: MCC and control cell lines, CellTiter-Glo viability, 72 h; series mostly up to 46 µM
Method in brief: as §2

[13] = system: C33A; assay: Primary qHTS to identify gynecologic anti-cancer compounds using libraries of approved drugs and bioactive compounds (AID 1345084); settings: Gynecologic cancer cell panel viability, ATPlite luminescence, 48 h; series mostly up to 57.5 µM; further: nearly all actives have a fitted effect of over 55% in size
Method in brief: (§3)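 48 h compound exposure at 37 C, 5% CO2; five-point qHTS. ATPlite luminescence readout of cell ATP.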

[14] = system: CAOV3; assay: as above; settings: Gynecologic cancer cell panel viability, ATPlite luminescence, 48 h; series mostly up to 57.5 µM
Method in brief: as §3

[15] = system: CASKI; assay: as above; settings: Gynecologic cancer cell panel viability, ATPlite luminescence, 48 h; series mostly up to 57.5 µM
Method in brief: as §3

[16] = system: Es-2; assay: as above; settings: Gynecologic cancer cell panel viability, ATPlite luminescence, 48 h; series mostly up to 57.5 µM
Method in brief: as §3

[17] = system: HeLa; assay: as above; settings: Gynecologic cancer cell panel viability, ATPlite luminescence, 48 h; series mostly up to 57.5 µM
Method in brief: as §3

[18] = system: MKL-2; assay: qHTS assay to identify novel small-molecules to repurpose for Merkel cell carcinoma treatment (AID 1296009); settings: MCC and control cell lines, CellTiter-Glo viability, 72 h; series mostly up to 46 µM; further: nearly all actives have a fitted effect of over 60% in size
Method in brief: as §2

[19] = system: HEK293; assay: Cytotoxic Profiling of Annotated Libraries Using Quantitative High-Throughput Screening (AID 1296008); settings: Five cell lines viability, CellTiter-Glo ATP luminescence, 48-72 h; max response: active compounds read low; further: nearly all actives have a fitted effect of over 60% in size; on max response: on the % scale 0 is the no-effect control and ±100 the full control effect
Method in brief: as §1
Potency means the concentration at half of the fitted maximal effect.

Cc1cc(CC(=O)O)c(C)n1-c1ccc(Cl)cc1
active: Potency [1] 8.49 µM
inactive: outcome [2] | outcome [3] | max response [4] -2.45% | outcome [5] | outcome [6] | Potency [7] | Potency [8] | Potency [9] | outcome [10] | Potency [11] | Potency [12] | Potency [13] | Potency [14] | Potency [15] | Potency [16] | Potency [17]

CCOC(=O)C(C#N)=C(c1ccccc1)c1ccccc1
inactive: Potency [1] | max response [2] -5.66% | max response [3] -20.2% | max response [4] 1.81% | max response [5] 3.96% | Potency [7] | Potency [8] | Potency [9] | Potency [18] | Potency [11] | Potency [12] | Potency [13] | Potency [14] | Potency [15] | Potency [16] | Potency [17]

C[C@@]12C(=O)OC(=O)[C@]1(C)C1CCC2O1
active: Potency [2] 2.99 µM | Potency [19] 7.5 µM | Potency [5] 9.44 µM | Potency [7] 3.76 µM | Potency [8] 4.22 µM | Potency [9] 3.76 µM | Potency [11] 2.66 µM | Potency [14] 0.631 µM | Potency [15] 6.31 µM | Potency [16] 10 µM | Potency [17] 3.55 µM

CN1CCN(c2cc3c(cc2F)c(=O)c(C(=O)O)cn3-c2ccc(F)cc2)CC1
active: Potency [1] 12 µM
inactive: max response [2] -1.2% | max response [3] 2% | max response [4] -5.32% | max response [5] -2.14% | Potency [7] | Potency [8] | Potency [9] | Potency [18] | Potency [11] | Potency [12] | Potency [13] | Potency [14] | Potency [15] | Potency [16] | Potency [17]

C[N+]1(C)CCC(=C(c2ccccc2)c2ccccc2)CC1
inactive: Potency [1] | max response [2] -1% | outcome [3] | max response [4] 3.66% | max response [5] -1.38% | outcome [6] | Potency [7] | Potency [8] | Potency [9] | Potency [18] | Potency [13] | Potency [14] | Potency [15] | Potency [16] | Potency [17]

CCN(CC)CCNc1ccc(CO)c2sc3ccccc3c(=O)c12
inactive: Potency [17]
active: Potency [1] 0.675 µM | Potency [2] 18.8 µM | Potency [19] 7.5 µM | Potency [5] 23.7 µM | Potency [7] 26.6 µM | Potency [9] 10.6 µM | Potency [18] 3.35 µM | Potency [11] 5.96 µM | Potency [14] 22.4 µM

N/C(=N\N=C\c1ccc(Cl)cc1)N/N=C/c1ccc(Cl)cc1
inactive: outcome [2] | outcome [3] | max response [4] 13.1% | max response [5] -19% | outcome [6] | Potency [7] | Potency [8] | Potency [9] | Potency [11] | Potency [12] | Potency [13] | Potency [15] | Potency [16] | Potency [17]

CC(C)=CCOc1ccc(/C=C/C(=O)c2ccc(OCC=C(C)C)cc2OCC(=O)O)cc1
inactive: max response [2] -15.2% | outcome [3] | max response [4] 1.11% | outcome [5] | outcome [6] | Potency [7] | Potency [9] | Potency [18] | outcome [10] | Potency [12] | Potency [13] | Potency [14] | Potency [15] | Potency [16] | Potency [17]

O=C(NC1CCN(CCc2c[nH]c3ccccc23)CC1)c1ccccc1
inactive: max response [2] -5.92% | outcome [3] | max response [4] -0.418% | max response [5] -2.1% | outcome [6] | Potency [7] | Potency [8] | Potency [9] | Potency [18] | Potency [11] | Potency [12] | Potency [13] | Potency [15] | Potency [16]

NC(N)=NN=C(/C=C/c1ccc([N+](=O)[O-])o1)/C=C/c1ccc([N+](=O)[O-])o1
active: Potency [1] 2.39 µM | Potency [2] 5.96 µM | Potency [19] 4.73 µM | Potency [5] 6.68 µM | Potency [7] 2.66 µM | Potency [9] 0.376 µM | Potency [18] 0.237 µM | Potency [11] 0.841 µM | Potency [12] 0.237 µM | Potency [13] 12.6 µM | Potency [14] 6.31 µM | Potency [16] 31.6 µM | Potency [17] 22.4 µM

NC1CCN(c2nc3c(cc2F)c(=O)c(C(=O)O)cn3-c2ccc(F)cc2F)C1 (configuration not stated)
inactive: outcome [2] | outcome [3] | max response [4] 1.57% | outcome [5] | outcome [6] | Potency [7] | Potency [8] | Potency [9] | Potency [18] | outcome [10] | Potency [11] | Potency [12] | Potency [13] | Potency [15] | Potency [16] | Potency [17]
active: Potency [1] 5.36 µM

C[C@H]1[C@H]2CC[C@H]3[C@@H]4CC=C5C[C@@H](N(C)C)CC[C@]5(C)[C@H]4CC[C@]23CN1C
inactive: max response [2] -17.6% | outcome [3] | max response [4] 3.38% | max response [5] 0.439% | outcome [6] | Potency [7] | Potency [8] | Potency [18] | Potency [11] | Potency [12] | Potency [13] | Potency [14] | Potency [15] | Potency [16] | Potency [17]

C#C[C@]1(O)CC[C@H]2[C@@H]3[C@H](C)CC4=C(CCC(=O)C4)[C@H]3CC[C@@]21C
inactive: max response [2] -3.96% | outcome [3] | max response [4] -4.12% | max response [5] -7.98% | outcome [6] | Potency [7] | Potency [9] | Potency [11] | Potency [13] | Potency [14] | Potency [15] | Potency [16] | Potency [17]
active: Potency [12] 18.8 µM

CCN1CCCC(OC(=O)C(c2ccccc2)c2ccccc2)C1 (configuration not stated)
inactive: outcome [2] | max response [3] -8.51% | max response [4] -9.59% | max response [5] 2.04% | Potency [7] | Potency [8] | Potency [9] | Potency [18] | Potency [11] | Potency [12] | Potency [13] | Potency [14] | Potency [15] | Potency [16] | Potency [17]
